{"source": "PubChem BioAssay AID1159580", "about": "(chemical genetic matrix, 2015)", "assay": "chemical genetic growth profiling, strain panel (AID 1159580);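 also: tested at 20 µM; growth read once vehicle control cultures reached saturation at 30 °C; 1 = growth at the plate median or of vehicle wells; lower values mean less growth of the strain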", "conditions": "S. cerevisiae deletion strains, growth OD", "note": "Out of some 5,500 compounds screened, about 2,000 (36%) were called active. Not shown: some 18% with an inconclusive outcome. The list shows a part of the results. A number with no mark means an inactive call. Rule as the data show it: active = normalized growth mostly below about 0.91 (no sharp cut-off); inconclusive = no clear call, values can overlap the other calls; inactive = mostly above about 0.92."}
{"smiles": "O=C(Nc1cccc(Cl)c1)O/N=C1\\CCCc2occc21", "values": [{"measurement": "normalized growth", "setting": "locus YAR019C, strain CDC15, active compounds read low", "value": 0.937}, {"measurement": "normalized growth", "setting": "locus YBL105C, strain PKC1, active compounds read low", "value": 0.952}, {"measurement": "normalized growth", "setting": "locus YBR135W, strain CKS1, active compounds read low", "value": 0.936}, {"measurement": "normalized growth", "setting": "locus YBR136W, strain MEC1, active compounds read low", "value": 0.939}, {"measurement": "normalized growth", "setting": "locus YBR160W, strain CDC28, active compounds read low", "value": 0.943}, {"measurement": "normalized growth", "setting": "locus YDL017W, strain CDC7, active compounds read low", "value": 0.949}, {"measurement": "normalized growth", "setting": "locus YDL028C, strain MPS1, active compounds read low", "value": 0.933}, {"measurement": "normalized growth", "setting": "locus YDL101C, strain DUN1, active compounds read low", "value": 0.965}, {"measurement": "normalized growth", "setting": "locus YDL108W, strain KIN28, active compounds read low", "value": 0.929}, {"measurement": "normalized growth", "setting": "locus YDL132W, strain cdc53, active compounds read low", "value": 0.917}, {"measurement": "normalized growth", "setting": "locus YDL214C, strain PRR2, active compounds read low", "value": 0.809}, {"measurement": "normalized growth", "setting": "locus YDR052C, strain DBF4, active compounds read low", "value": 0.964}, {"measurement": "normalized growth", "setting": "locus YDR054C, strain cdc34, active compounds read low", "value": 0.927}, {"measurement": "normalized growth", "setting": "locus YDR226W, strain ADK1, active compounds read low", "value": 0.945}, {"measurement": "normalized growth", "setting": "locus YDR477W, strain SNF1, active compounds read low", "value": 0.798}, {"measurement": "normalized growth", "setting": "locus YER123W, strain YCK3, active compounds read low", "value": 0.759}, {"measurement": "normalized growth", "setting": "locus YER133W, strain GLC7, active compounds read low", "value": 0.789}, {"measurement": "normalized growth", "setting": "locus YFL009W, strain cdc4, active compounds read low", "value": 0.925}, {"measurement": "normalized growth", "setting": "locus YFL029C, strain CAK1, active compounds read low", "value": 0.941}, {"measurement": "normalized growth", "setting": "locus YFR003C, strain YPI1, active compounds read low", "value": 0.937}, {"measurement": "normalized growth", "setting": "locus YFR019W, strain FAB1, active compounds read low", "value": 0.944}, {"measurement": "normalized growth", "setting": "locus YFR028C, strain CDC14, active compounds read low", "value": 0.935}, {"measurement": "normalized growth", "setting": "locus YGR040W, strain KSS1, active compounds read low", "value": 0.83}, {"measurement": "normalized growth", "setting": "locus YGR052W, strain FMP48, active compounds read low", "value": 0.8}, {"measurement": "normalized growth", "setting": "locus YGR092W, strain DBF2, active compounds read low", "value": 0.69}, {"measurement": "normalized growth", "setting": "locus YHR030C, strain SLT2, active compounds read low", "value": "0.649 (active)"}, {"measurement": "normalized growth", "setting": "locus YHR079C, strain IRE1, active compounds read low", "value": 0.667}, {"measurement": "normalized growth", "setting": "locus YHR082C, strain KSP1, active compounds read low", "value": 0.752}, {"measurement": "normalized growth", "setting": "locus YHR205W, strain SCH9, active compounds read low", "value": 0.659}, {"measurement": "normalized growth", "setting": "locus YIL147C, strain SLN1, active compounds read low", "value": 0.943}, {"measurement": "normalized growth", "setting": "locus YJL095W, strain BCK1, active compounds read low", "value": 0.671}, {"measurement": "normalized growth", "setting": "locus YJL128C, strain PBS2, active compounds read low", "value": 0.954}, {"measurement": "normalized growth", "setting": "locus YJL157C, strain FAR1, active compounds read low", "value": 0.842}, {"measurement": "normalized growth", "setting": "locus YJR016C, strain ILV3, active compounds read low", "value": 0.931}, {"measurement": "normalized growth", "setting": "locus YJR066W, strain TOR1 (second series), active compounds read low", "value": 0.86}, {"measurement": "normalized growth", "setting": "locus YJR066W, strain TOR1, active compounds read low", "value": 0.742}, {"measurement": "normalized growth", "setting": "locus YKL048C, strain ELM1, active compounds read low", "value": 0.899}, {"measurement": "normalized growth", "setting": "locus YKL067W, strain YNK1, active compounds read low", "value": 0.817}, {"measurement": "normalized growth", "setting": "locus YKL101W, strain HSL1, active compounds read low", "value": 0.829}, {"measurement": "normalized growth", "setting": "locus YKL193C, strain SDS22, active compounds read low", "value": 0.926}, {"measurement": "normalized growth", "setting": "locus YKL203C, strain TOR2, active compounds read low", "value": 0.792}, {"measurement": "normalized growth", "setting": "locus YLR113W, strain HOG1, active compounds read low", "value": "0.613 (active)"}, {"measurement": "normalized growth", "setting": "locus YLR133W, strain CKI1, active compounds read low", "value": 0.843}, {"measurement": "normalized growth", "setting": "locus YLR403W, strain SFP1, active compounds read low", "value": 0.748}, {"measurement": "normalized growth", "setting": "locus YML070W, strain DAK1, active compounds read low", "value": 0.788}, {"measurement": "normalized growth", "setting": "locus YMR001C, strain CDC5, active compounds read low", "value": 0.935}, {"measurement": "normalized growth", "setting": "locus YMR205C, strain PFK2 (second series), active compounds read low", "value": 0.831}, {"measurement": "normalized growth", "setting": "locus YMR277W, strain FCP1, active compounds read low", "value": 0.932}, {"measurement": "normalized growth", "setting": "locus YNL006W, strain LST8, active compounds read low", "value": 0.939}, {"measurement": "normalized growth", "setting": "locus YNL020C, strain ARK1, active compounds read low", "value": 0.828}, {"measurement": "normalized growth", "setting": "locus YNL161W, strain CBK1, active compounds read low", "value": 0.945}, {"measurement": "normalized growth", "setting": "locus YNL183C, strain NPR1, active compounds read low", "value": 0.652}, {"measurement": "normalized growth", "setting": "locus YNL207W, strain RIO2, active compounds read low", "value": 0.936}, {"measurement": "normalized growth", "setting": "locus YNL222W, strain SSU72, active compounds read low", "value": 0.929}, {"measurement": "normalized growth", "setting": "locus YNL307C, strain MCK1 (second series), active compounds read low", "value": 0.83}, {"measurement": "normalized growth", "setting": "locus YOL078W, strain AVO1, active compounds read low", "value": 0.923}, {"measurement": "normalized growth", "setting": "locus YOL136C, strain PFK27, active compounds read low", "value": 0.798}, {"measurement": "normalized growth", "setting": "locus YOR061W, strain CKA2, active compounds read low", "value": 0.85}, {"measurement": "normalized growth", "setting": "locus YOR119C, strain RIO1, active compounds read low", "value": 0.847}, {"measurement": "normalized growth", "setting": "locus YOR231W, strain MKK1, active compounds read low", "value": 0.672}, {"measurement": "normalized growth", "setting": "locus YOR329C, strain SCD5, active compounds read low", "value": 0.959}, {"measurement": "normalized growth", "setting": "locus YPL031C, strain PHO85, active compounds read low", "value": 0.741}, {"measurement": "normalized growth", "setting": "locus YPL153C, strain RAD53, active compounds read low", "value": 0.772}, {"measurement": "normalized growth", "setting": "locus YPL204W, strain HRR25, active compounds read low", "value": 0.773}, {"measurement": "normalized growth", "setting": "locus YPL209C, strain IPL1, active compounds read low", "value": 0.947}, {"measurement": "normalized growth", "setting": "locus YPL256C, strain CLN2, active compounds read low", "value": "0.631 (active)"}, {"measurement": "normalized growth", "setting": "locus YPR025C, strain CCL1, active compounds read low", "value": 0.943}, {"measurement": "normalized growth", "setting": "locus YPR106W, strain ISR1, active compounds read low", "value": 0.944}, {"measurement": "normalized growth", "setting": "locus YPR111W, strain DBF20, active compounds read low", "value": 0.918}, {"measurement": "normalized growth", "setting": "strain NNK1, active compounds read low", "value": 0.927}, {"measurement": "normalized growth", "setting": "strain TSCII, active compounds read low", "value": 0.927}]}
